The record followed here is the supplement of paper PMC12645437, “Orthogonal IMiD-Degron Pairs Induce Selective Protein Degradation in Cells” (ACS Chemical Biology, 2025).

In all, about 8,300 sequences were measured (“log2 fold change of degron read counts, EGFP-low vs EGFP+ sorted cells (limma voom), compound-induced degradation”: median about -1.1, highest 2% from about 3.2 on). For the sample, the highest values were picked, then their nearest neighbours and some sequences at random.

The target in this experiment is T1, CRBN, Q96SW2.
T1 chain: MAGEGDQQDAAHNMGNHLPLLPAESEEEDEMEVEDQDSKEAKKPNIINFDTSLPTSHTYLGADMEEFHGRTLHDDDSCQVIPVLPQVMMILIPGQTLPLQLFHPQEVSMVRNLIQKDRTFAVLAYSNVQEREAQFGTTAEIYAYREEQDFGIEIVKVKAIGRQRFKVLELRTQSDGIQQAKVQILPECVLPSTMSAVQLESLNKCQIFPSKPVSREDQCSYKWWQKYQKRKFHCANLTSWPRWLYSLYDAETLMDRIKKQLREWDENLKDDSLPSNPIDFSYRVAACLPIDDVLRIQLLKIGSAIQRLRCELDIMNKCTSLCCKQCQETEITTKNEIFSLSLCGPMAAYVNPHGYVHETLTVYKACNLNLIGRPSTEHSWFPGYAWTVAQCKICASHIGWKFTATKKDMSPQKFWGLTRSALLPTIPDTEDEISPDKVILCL
Put plainly: log2 fold change of degron read counts, EGFP-low vs EGFP+ sorted cells (limma voom), compound-induced degradation; higher = more compound-induced degradation of the degron-EGFP fusion; degrons are variants of IKZF1/3 zinc finger 2; compound dose not given here. To be noted: Jurkat, 18 h.

The mark [1] stands for this setting: compound: compound 19 (5-tert-butyl-thalidomide).
Where [2] appears, read: compound: compound 22 (5-morpholino-thalidomide).
[3] abbreviates: compound: compound 33 (diphenyl IMiD analogue).
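Further: pooled lentiviral library of zinc finger degron-EGFP fusions in mCherry-positive Jurkat cells, FACS-sorted after compound exposure, with degron abundance counted by next-generation sequencing.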

B1: 46F_47G_49P_50I_52G_53R_54K_55F_67L_, Q9UKT9 (peptide)
chain: FGCPICGRKFTQKGNLLRHIKL
As to B1, the “log2 fold change of degron read counts” value is, setting by setting: under setting [1], 3.06; under setting [2], 0.59; under setting [3], -1.32; (compound: thalidomide) -0.606.

B2: 46F_47R_49N_50Q_52G_53R_54V_55F_67L_, Q9UKT9 (peptide)
chain: FRCNQCGRVFTQKGNLLRHIKL
Take B2: the “log2 fold change of degron read counts” value was -2.28 under setting [1], -2.49 under setting [2], -2.54 under setting [3] and -1.61 (compound: thalidomide).

B3: 46F_47Q_49P_50I_52G_53R_54L_55F_67L_, Q9UKT9 (peptide)
chain: FQCPICGRLFTQKGNLLRHIKL
In the case of B3, the “log2 fold change of degron read counts” value is, setting by setting: under setting [1], -1.51; under setting [2], -0.0572; under setting [3], 0.785; (compound: thalidomide) 2.29.

B4: 46F_47V_49E_50I_52G_53A_54F_55F_67L_, Q9UKT9 (peptide)
chain: FVCEICGAFFTQKGNLLRHIKL
With B4, the “log2 fold change of degron read counts” value under setting [1] is -0.344, the “log2 fold change of degron read counts” value under setting [2] was -0.0422, the “log2 fold change of degron read counts” value under setting [3] amounted to 1.09 and the “log2 fold change of degron read counts” value (compound: thalidomide) was determined as 1.08.

B5: 46F_47I_49D_50V_52G_53A_54L_55F_67L_, Q9UKT9 (peptide)
chain: FICDVCGALFTQKGNLLRHIKL
With B5, the “log2 fold change of degron read counts” value reads like this: under setting [1], -1.82; under setting [2], -0.923; under setting [3], 0.0161; (compound: thalidomide) -0.806.

B6: 46F_47C_49P_50Q_52G_53A_54T_55F_67L_, Q9UKT9 (peptide)
chain: FCCPQCGATFTQKGNLLRHIKL
As for B6, the “log2 fold change of degron read counts” value under setting [1] is -1.19, the “log2 fold change of degron read counts” value under setting [2] is -0.971, the “log2 fold change of degron read counts” value under setting [3] was found to be 1.49 and the “log2 fold change of degron read counts” value (compound: thalidomide) was -0.551.

B7: 46F_47L_49P_50I_52G_53R_54E_55F_67L_, Q9UKT9 (peptide)
chain: FLCPICGREFTQKGNLLRHIKL
As for B7, the “log2 fold change of degron read counts” value is -2.12 under setting [1], -2.2 under setting [2], -0.686 under setting [3] and 0.04 (compound: thalidomide).

B8: 46F_47N_49N_50I_52G_53A_54I_55F_67L_, Q9UKT9 (peptide)
chain: FNCNICGAIFTQKGNLLRHIKL
In the case of B8, the “log2 fold change of degron read counts” value under setting [1] was -1.14, the “log2 fold change of degron read counts” value under setting [2] was -1.24, the “log2 fold change of degron read counts” value under setting [3] was -0.567 and the “log2 fold change of degron read counts” value (compound: thalidomide) was -1.09.

B9: 46F_47Q_49D_50Q_52G_53A_54W_55F_67L_, Q9UKT9 (peptide)
chain: FQCDQCGAWFTQKGNLLRHIKL
B9: the “log2 fold change of degron read counts” value under setting [1] is -2.29, the “log2 fold change of degron read counts” value under setting [2] is -2.57, the “log2 fold change of degron read counts” value under setting [3] is -1.93 and the “log2 fold change of degron read counts” value (compound: thalidomide) is -1.39.

B10: 46F_47F_49N_50V_52G_53A_54A_55F_67L_, Q9UKT9 (peptide)
chain: FFCNVCGAAFTQKGNLLRHIKL
For B10, the “log2 fold change of degron read counts” value under setting [1] amounted to 1.2, the “log2 fold change of degron read counts” value under setting [2] was 1.43, the “log2 fold change of degron read counts” value under setting [3] was found to be 0.704 and the “log2 fold change of degron read counts” value (compound: thalidomide) was -0.812.

B11: 46F_47C_49P_50I_52G_53A_54Y_55F_67L_, Q9UKT9 (peptide)
chain: FCCPICGAYFTQKGNLLRHIKL
As for B11, the “log2 fold change of degron read counts” value by setting is: under setting [1], 1.38; under setting [2], 1.19; under setting [3], 1.52; (compound: thalidomide) 1.42.

B12: 46F_47V_49P_50I_52G_53A_54Y_55F_67L_, Q9UKT9 (peptide)
chain: FVCPICGAYFTQKGNLLRHIKL
For B12, the “log2 fold change of degron read counts” value is, setting by setting: under setting [1], 0.319; under setting [2], 1.86; under setting [3], 1.7; (compound: thalidomide) 2.59.

B13: 46F_47Y_49P_50I_52G_53A_54Y_55F_67L_, Q9UKT9 (peptide)
chain: FYCPICGAYFTQKGNLLRHIKL
For the sequence B13, the “log2 fold change of degron read counts” value worked out at 3.26 under setting [1], 3.12 under setting [2], 2.39 under setting [3] and 1.01 (compound: thalidomide).

B14: 46F_47N_49P_50I_52G_53A_54Y_55F_67L_, Q9UKT9 (peptide)
chain: FNCPICGAYFTQKGNLLRHIKL
B14: the “log2 fold change of degron read counts” value stood at 2.2 under setting [1], 1.13 under setting [2], 0.721 under setting [3] and 0.825 (compound: thalidomide).

B15: 46F_47T_49P_50I_52G_53A_54Y_55F_67L_, Q9UKT9 (peptide)
chain: FTCPICGAYFTQKGNLLRHIKL
On to B15, for which the “log2 fold change of degron read counts” value stood at 1 under setting [1], 2.25 under setting [2], 2.83 under setting [3] and 3.31 (compound: thalidomide).

B16: 46F_47S_49P_50I_52G_53A_54Y_55F_67L_, Q9UKT9 (peptide)
chain: FSCPICGAYFTQKGNLLRHIKL
Turning to B16, the “log2 fold change of degron read counts” value under setting [1] stood at 2.23, the “log2 fold change of degron read counts” value under setting [2] worked out at 1.26, the “log2 fold change of degron read counts” value under setting [3] was found to be 2.17 and the “log2 fold change of degron read counts” value (compound: thalidomide) came to 1.38.

B17: 46F_47I_49P_50I_52G_53A_54Y_55F_67L_, Q9UKT9 (peptide)
chain: FICPICGAYFTQKGNLLRHIKL
With B17, the “log2 fold change of degron read counts” value by setting is: under setting [1], -0.481; under setting [2], 2.03; under setting [3], 1.75; (compound: thalidomide) 1.86.

B18: 46F_47W_49P_50I_52G_53A_54Y_55F_67L_, Q9UKT9 (peptide)
chain: FWCPICGAYFTQKGNLLRHIKL
Regarding B18, the “log2 fold change of degron read counts” value reads like this: under setting [1], 2.72; under setting [2], 2.69; under setting [3], 2.4; (compound: thalidomide) 0.973.

B19: 46F_47Q_49P_50I_52G_53A_54Y_55F_67L_, Q9UKT9 (peptide)
chain: FQCPICGAYFTQKGNLLRHIKL
For B19, the “log2 fold change of degron read counts” value under setting [1] was -1.06, the “log2 fold change of degron read counts” value under setting [2] came to 0.884, the “log2 fold change of degron read counts” value under setting [3] was found to be 1.61 and the “log2 fold change of degron read counts” value (compound: thalidomide) was found to be 3.36.
